The panel holds about 79,000 compounds, 15% with a hit somewhere; the sample as a whole holds those more often. A number with no mark means an inactive call. Calls of active or inactive are those of the source. Rule as the data show it: active = growth inhibition above about 70%; inactive = the rest.
How the values were obtained:
[1] = NCI Yeast Anticancer Drug Screen. Data for the rad50 strain (AID 155);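 also: 0% = growth of vehicle-only cultures of the same strain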; details: S. cerevisiae rad50 strain growth inhibition, active compounds read high
Summary of the method: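 Cells are treated with compound, grown, and their growth is then scored against vehicle-only cultures of the same repair-deficient yeast strain.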

[2] = NCI Yeast Anticancer Drug Screen. Data for the mec2-1 strain (AID 157); details: S. cerevisiae mec2-1 strain, active compounds read high
Summary of the method: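 Mutant yeast (mec2-1) grown with compound; growth inhibition relative to vehicle control reported.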

[3] = NCI Yeast Anticancer Drug Screen. Data for the sgs1 mgt1 strain (AID 161);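 also: 0% = growth of cultures given vehicle only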; details: S. cerevisiae sgs1 mgt1 strain, active compounds read high
Summary of the method: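 Compounds are added to genetically altered yeast, and growth is compared with cultures given vehicle alone to give percent inhibition.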

[4] = NCI Yeast Anticancer Drug Screen. Data for the cln2 rad14 strain (AID 165);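 also: 0% = growth equal to vehicle treated cultures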; details: S. cerevisiae cln2 rad14 strain, active compounds read high
Summary of the method: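 Readout is yeast growth inhibition versus vehicle-treated controls, using a strain with cln2 and rad14 alterations exposed to compound.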

[5] = NCI Yeast Anticancer Drug Screen. Data for the bub3 strain (AID 167); details: S. cerevisiae bub3 mutant strain, active compounds read high
Summary of the method: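 Part of a panel of yeast mutants defective in DNA damage repair or cell cycle regulation. Each strain is grown with compound, and inhibition is calculated relative to solvent-treated cultures.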

[6] = NCI Yeast Anticancer Drug Screen. Data for the mlh1 rad18 strain (AID 175); details: S. cerevisiae mlh1 rad18 strain growth inhibition, active compounds read high
Summary of the method: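 Genetically defined yeast (DNA repair-deficient) exposed to compounds; growth inhibition determined relative to vehicle.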

[7] = at 5.0 µM (retest, dose inferred, filed as 0.5)
[8] = at 50.0 µM (retest, dose inferred, filed as 5.0)

SMILES	growth inhibition [1, 7]	growth inhibition [1, 8]	growth inhibition ([1]; at 50.0 µM)	growth inhibition [2, 7]	growth inhibition [2, 8]	growth inhibition ([2]; at 50.0 µM)	growth inhibition [3, 7]	growth inhibition [3, 8]	growth inhibition ([3]; at 50.0 µM)	growth inhibition [4, 7]	growth inhibition [4, 8]	growth inhibition ([4]; at 50.0 µM)	growth inhibition [5, 7]	growth inhibition [5, 8]	growth inhibition ([5]; at 50.0 µM)	growth inhibition [6, 7]	growth inhibition [6, 8]	growth inhibition ([6]; at 50.0 µM)
CCN(CC)CCCNc1cc(C)nc2c1ccc1c2ccc2c(NCCCN(CC)CC)cc(C)nc21	-4%	92% (active)	61.9%	-2%	75% (active)	97.8% (active)	-1%	78% (active)	65.8%	-7%	82% (active)	73.7% (active)	-4%	97% (active)	96.7% (active)	-4%	81% (active)	94.2% (active)
COc1ccc(C(=O)c2cc(Cl)ccc2N)cc1	16%	93% (active)	99% (active)	-1%	87% (active)	98.2% (active)	8%	91% (active)	99.1% (active)	-8%	71% (active)	92.1% (active)	1%	73% (active)	99.2% (active)	-1%	95% (active)	94.2% (active)
CNC(=O)OC1/C(C)=C\C(C)C(O)C(OC)CC(C)CC2=C(OC)C(=O)C=C(C2=O)N(C)C(=O)/C(C)=C/C=C\C1OC (configuration not stated)	-24%	25%	65%	-28%	70% (active)	83.8% (active)	-22%	39%	65.8%	8%	68%	50%	9%	80% (active)	73.6% (active)	-3%	68%	51%
CC(=O)Nc1cc(F)c2c(c1)Cc1ccccc1-2	5%	77% (active)	-1.75%	-2%	59%	19.5%	-1%	84% (active)	-16.8%	0%	77% (active)	89.4% (active)	2%	83% (active)	90.5% (active)	4%	78% (active)	-14.2%
Cc1ccc(C(=O)CC(N)C(=O)O)cc1 (configuration not stated)	-2%	0%	12.2%	3%	-2%	-3%	-1%	-1%	-3.05%	2%	1%	89% (active)	2%	-2%	-2.25%	-1%	3%	8.95%
O=S(=O)(Sc1ccccc1)C(c1ccccc1)c1ccccc1	3%	72% (active)	-21.6%	2%	71% (active)	-1.25%	2%	66%	14.1%	1%	28%	-12.8%	-4%	97% (active)	62%	4%	72% (active)	6.85%
CN(C)c1ccc(/C=C/c2nc3ccccc3s2)cc1	8%	79% (active)	3.1%	14%	60%	23.6%	-3%	91% (active)	4.3%	-3%	14%	36.4%	-3%	1%	-2.45%	30%	91% (active)	83.3% (active)
CCCOC(=O)C(Br)C(Br)C(=O)OCCC (configuration not stated)	60%	97% (active)	90.5% (active)	57%	98% (active)	93% (active)	36%	100% (active)	93.5% (active)	59%	101% (active)	91% (active)	46%	100% (active)	91.8% (active)	44%	98% (active)	90.5% (active)
CCOC(=O)Cc1[nH]c(C(=O)c2ccccc2)cc1C(=O)c1ccccc1	20%	87% (active)	-44.6%	11%	81% (active)	-9.35%	-1%	88% (active)	-36.1%	7%	97% (active)	5%	-2%	97% (active)	-24.4%	17%	89% (active)	-42.9%
CCOC(=O)N1CCN(CCCCCCOc2ccc(C(C)(C)C)cc2)CC1	3%	82% (active)	93.5% (active)	28%	87% (active)	96% (active)	31%	97% (active)	98.1% (active)	12%	61%	94.5% (active)	7%	76% (active)	96.7% (active)	38%	97% (active)	98.6% (active)
COc1ccc(C2c3cc4c(cc3OC(N3CCCC3)C2C)OCO4)c(OC)c1 (configuration not stated)	-3%	77% (active)	94.5% (active)	-5%	53%	94.2% (active)	1%	74% (active)	88.2% (active)	-4%	68%	71% (active)	-6%	68%	87.8% (active)	-3%	82% (active)	93.5% (active)
Nc1nnc2nc(CC(=O)c3ccccc3)/c(=C/C(=O)c3ccccc3)n12	-21%	-10%	-14.1%	-11%	-20%	9.4%	-23%	-6%	1.05%	-17%	-16%	28.6%	5%	-5%	-4.95%	-21%	-9%	-0.3%
CNC1C(O)C(NC)C2OC3(O)C(=O)CC(C)OC3OC2C1O (configuration not stated)	-7%	6%	84.1% (active)	1%	-19%	89.8% (active)	-7%	-1%	9.05%	17%	23%	83.7% (active)	-1%	-9%	86.3% (active)	-27%	-30%	86.7% (active)
O=C(CCCN1CCc2[nH]c3cc(F)ccc3c2C1)c1ccc(F)cc1	-11%	97% (active)	84.8% (active)	-12%	98% (active)	68%	-7%	98% (active)	90% (active)	-9%	94% (active)	84.4% (active)	-30%	98% (active)	91.7% (active)	12%	99% (active)	85.6% (active)
CC1(C)OC2C(COC(c3ccccc3)(c3ccccc3)c3ccccc3)OC(n3cnc4c(=O)[nH]cnc43)C2O1 (configuration not stated)	43%	97% (active)	69%	62%	99% (active)	62%	24%	99% (active)	56.5%	19%	97% (active)	50.9%	30%	98% (active)	49.9%	84% (active)	98% (active)	61.9%
CCN(CC)CCNc1c(OC)cc(C)c2sc3ccccc3c(=O)c12	8%	75% (active)	81.2% (active)	6%	-1%	39.5%	0%	66%	82.8% (active)	1%	39%	33.1%	1%	33%	57%	4%	86% (active)	94% (active)
O=C(CC(c1ccccc1)c1ccccc1)NCCCCN1CCCCCCC1	27%	89% (active)	12%	19%	96% (active)	-9%	25%	94% (active)	22.9%	2%	90% (active)	89.7% (active)	5%	93% (active)	26.4%	16%	93% (active)	19.4%
CN[C@@H](Cc1cccc2ccccc12)C(=O)N[C@@H](CC(C)C)B(O)O	34%	51%	27.1%	37%	40%	12.1%	16%	18%	3.85%	53%	54%	59.4%	25%	16%	36.5%	33%	60%	16.4%
CCNc1cc(SC)nc(N)n1	1%	-4%	1.2%	-1%	2%	37.1%	-1%	-3%	-7.6%	-8%	3%	-3.6%	-2%	-1%	-23.2%	1%	-4%	-22.4%
